Measurements reported in PubChem BioAssay.
Where “and” joins values, the source holds several entries; their conditions need not be identical. Equal values may be shown once. Calls of active or inactive are those of the source. Unless noted, no stated cut-off is given here; in the data, active means inhibition above about 80%; inactive means the rest.

Key:
[1] = target: NAD(+) hydrolase SARM1 (Homo sapiens) (UniProt Q6SZW1); assay: blocking NAD cleavage by SARM1 SAM-TIR – cell lysate, NAD-Glo luminescence (AID 1508614;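 active means compound whose remaining NAD level is above about 45 nM, limit read from the data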); settings: SAM-TIR HEK293T lysate NADase, at 1 µM, stronger effect = higher value
[2] = target: Mitogen-activated protein kinase 7 (Homo sapiens) (UniProt Q13164); assay: Gal4-ERK5 driven luciferase induction – cell-based, HTS, primary screen (AID 1508626;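 active means luciferase signal above three times the same-plate solvent-only control wells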;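 further: luciferase driven by Gal4-ERK5 fusion binding five Gal4 sites before minimal TATA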); settings: HeLa Gal4-ERK5 transactivation, 18 h, at 5 µM, stronger effect = higher value
[3] = growth inhibition, single agent or in combination, cell-based, chromothripsis tumors, cisplatin or BGB combos (AID 1671449); settings: LFS_MB_P medulloblastoma cells;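 further: cells exposed for 96 hours; 0% = vehicle DMSO and 100% = killing by high DMSO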
[4] = growth inhibition, single agent and combos, cell-based, chromothripsis tumors, cisplatin or BGB combos (AID 1671450); settings: HDN33 neuroblastoma cells, stronger effect = higher value;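 further: cells exposed to compound for four days; 0% = vehicle DMSO and 100% = cell killing by high DMSO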
[5] = growth inhibition, single agents and combos, ICB984, cell-based, cisplatin or BGB combos, synergistic combos for chromothripsis tumors (AID 1671451; call rule not given here;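 further: cells exposed for 96 hours before readout; 0% = vehicle DMSO and 100% = killing by high DMSO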); settings: ICB984 medulloblastoma cells, drug combinations, stronger effect = higher value
[6] = growth inhibition, single agents and combos, LFS_MB_1R, cell-based, cisplatin or BGB combos, synergistic combos for chromothripsis tumors (AID 1671452); settings: LFS_MB_1R medulloblastoma cells, stronger effect = higher value;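 further: cells exposed for 96 hours before readout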
[7] = growth inhibition, single agents and combos, HTB85, cell-based, BGB or cisplatin IC20 combos, synergistic combos for chromothripsis tumors (AID 1671453); settings: HTB85 osteosarcoma cells, drug combinations, stronger effect = higher value;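 further: cells exposed for 96 hours before readout; 0% = vehicle DMSO and 100% = high DMSO killing control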
[8] = growth inhibition, single agents and combos, CRL2098, cell-based, BGB or cisplatin IC20 combos, synergistic combos for chromothripsis tumors (AID 1671454); settings: CRL2098 osteosarcoma cells, drug combinations, stronger effect = higher value;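 further: cells exposed for 96 h before readout; 0% = vehicle DMSO and 100% = killing by high DMSO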
[9] = growth inhibition, single agents and combos, HD-MB03, cell-based, BGB or cisplatin IC20 combos, synergistic combos for chromothripsis tumors (AID 1671455; in the data active means inhibition above about 83%;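 further: 0% = vehicle DMSO and 100% = high DMSO as cytotoxic control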); settings: HD-MB03 medulloblastoma cells, stronger effect = higher value
[10] = growth inhibition, single agents and combos, UWB1.289, cell-based, BGB or cisplatin combos, synergistic combos for chromothripsis tumors (AID 1671456); settings: UWB1.289 ovarian carcinoma cells, stronger effect = higher value;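 further: cells exposed to compound for four days; 0% = vehicle DMSO and 100% = killing by high DMSO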
[11] = growth inhibition, single agents and combos, LFS_MB_2R, cell-based, cisplatin combos, synergistic combos for chromothripsis tumors (AID 1671457); settings: LFS_MB_2R medulloblastoma cells, stronger effect = higher value;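 further: cells exposed to compound for four days before readout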
[12] = growth inhibition, MDA-MB-436, cell-based, BGB or cisplatin combos, synergistic combos for chromothripsis tumors (AID 1671458; call rule not given here;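 further: cells exposed for 96 hours; 0% = vehicle DMSO and 100% = killing by high DMSO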); settings: MDA-MB-436 breast carcinoma growth inhibition, drug combinations, stronger effect = higher value
[13] = UWB1.289_BRCA1 ovarian cancer growth, cell-based, BGB or cisplatin combinations (AID 1671459); settings: UWB1.289 BRCA1 ovarian carcinoma, drug combinations, stronger effect = higher value
[14] = drug combination toxicity in non-malignant astrocytes – cell-based, BGB or cisplatin IC20 combos, cytotoxicity control for chromothriptic childhood tumor combination screen (AID 1671460); settings: Human astrocytes, viability inhibition, drug combinations, at 0.5 µM, stronger effect = higher value;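 further: cells exposed to compounds for 96 hours before viability readout; 0% = vehicle and 100% = killing control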
[15] = BT084 cell growth, single and combined drugs, ICGC_MB145, cisplatin and BGB IC40 combos (AID 1671461); settings: BT084 medulloblastoma cells, drug combinations, stronger effect = higher value;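 further: cells exposed to drugs for 96 hours; 0% = vehicle DMSO and 100% = high DMSO full killing control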
[16] = RCMB18 cell growth, single agent and combined, cisplatin and BGB IC40 combos (AID 1671462); settings: RCMB18 medulloblastoma cells, stronger effect = higher value;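 further: cells exposed to compound for four days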
[17] = CRL1545 cell growth, single agent and combined, cisplatin and BGB IC20 combos (AID 1671464); settings: CRL1545 osteosarcoma cells, stronger effect = higher value;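 further: cells exposed to compound for 96 hours before readout; 0% = vehicle DMSO and 100% = high DMSO killing control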
[18] = galactose survival enhancers in mitochondrial complex I cybrids – cell-based, galactose medium, ATP luminescence, primary screen (AID 1645843;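 active means z-score of at least 1.8 in each of two replicates, scored against plate mean and spread of sample wells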;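 further: positive z means more ATP and so rescue of galactose-driven cybrid death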); settings: complex I mutant cybrid cells, 72 h, stronger effect = higher value
[19] = measured here: combination with BGB IC40, at 0.05 µM
[20] = measured here: with BGB IC20 combination, at 0.5 µM
[21] = measured here: with cisplatin IC20 combination, at 0.5 µM
[22] = measured here: combination with cisplatin, at 0.5 µM
[23] = measured here: combination with cisplatin, at 5 µM

Sequence of NAD(+) hydrolase SARM1 (Homo sapiens) (Q6SZW1 whole entry, looked up, the tested form may be a part): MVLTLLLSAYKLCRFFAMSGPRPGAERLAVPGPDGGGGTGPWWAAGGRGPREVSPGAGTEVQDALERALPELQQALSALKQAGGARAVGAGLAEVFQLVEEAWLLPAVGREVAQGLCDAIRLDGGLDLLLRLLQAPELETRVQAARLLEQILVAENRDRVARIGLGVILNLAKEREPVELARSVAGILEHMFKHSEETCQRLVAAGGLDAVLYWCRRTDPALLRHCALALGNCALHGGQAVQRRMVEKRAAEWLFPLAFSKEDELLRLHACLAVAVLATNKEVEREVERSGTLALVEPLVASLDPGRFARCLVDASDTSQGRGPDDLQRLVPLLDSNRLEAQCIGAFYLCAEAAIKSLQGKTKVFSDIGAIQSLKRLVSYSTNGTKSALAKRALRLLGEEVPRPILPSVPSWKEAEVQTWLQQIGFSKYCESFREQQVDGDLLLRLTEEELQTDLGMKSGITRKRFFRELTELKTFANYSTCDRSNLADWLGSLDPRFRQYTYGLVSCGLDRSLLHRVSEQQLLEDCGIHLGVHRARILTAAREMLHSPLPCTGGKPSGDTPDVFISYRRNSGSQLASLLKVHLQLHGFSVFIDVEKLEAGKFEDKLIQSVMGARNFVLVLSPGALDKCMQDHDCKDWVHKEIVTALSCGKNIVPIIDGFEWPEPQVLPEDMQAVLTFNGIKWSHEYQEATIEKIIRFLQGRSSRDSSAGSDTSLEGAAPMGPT
Sequence of Mitogen-activated protein kinase 7 (Homo sapiens) (Q13164 whole entry, looked up, the tested form may be a part): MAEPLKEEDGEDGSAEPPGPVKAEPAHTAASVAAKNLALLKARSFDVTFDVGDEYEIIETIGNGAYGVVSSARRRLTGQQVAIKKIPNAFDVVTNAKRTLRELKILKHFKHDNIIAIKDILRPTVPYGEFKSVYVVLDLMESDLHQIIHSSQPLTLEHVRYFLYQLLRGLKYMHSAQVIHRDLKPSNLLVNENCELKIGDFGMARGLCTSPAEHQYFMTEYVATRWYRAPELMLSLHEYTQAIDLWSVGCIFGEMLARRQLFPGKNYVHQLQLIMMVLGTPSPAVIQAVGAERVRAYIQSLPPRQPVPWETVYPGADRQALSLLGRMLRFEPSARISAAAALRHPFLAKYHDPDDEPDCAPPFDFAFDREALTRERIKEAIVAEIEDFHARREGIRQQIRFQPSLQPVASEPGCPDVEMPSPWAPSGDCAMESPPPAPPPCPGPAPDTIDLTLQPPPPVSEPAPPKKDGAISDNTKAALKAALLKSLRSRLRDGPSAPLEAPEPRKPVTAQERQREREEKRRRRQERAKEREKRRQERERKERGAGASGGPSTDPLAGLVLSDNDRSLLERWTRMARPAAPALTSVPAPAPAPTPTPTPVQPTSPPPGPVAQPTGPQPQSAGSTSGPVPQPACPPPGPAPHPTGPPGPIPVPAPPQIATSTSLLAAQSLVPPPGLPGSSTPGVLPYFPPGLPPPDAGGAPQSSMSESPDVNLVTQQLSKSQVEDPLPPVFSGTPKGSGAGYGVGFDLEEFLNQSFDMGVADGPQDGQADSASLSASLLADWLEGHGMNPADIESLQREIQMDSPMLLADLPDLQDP

Nc1nc(=S)c2[nH]cnc2[nH]1
remaining NAD [1]: 10 nM (inactive) | luciferase signal [2]: 52 AU (inactive) | inhibition ([3]; at 0.5 µM, stronger effect = higher value): -26.3% (inactive) | inhibition ([3]; measured here: combination with BGB IC20, at 0.005 µM): -7.21% | inhibition ([3]; measured here: combination with BGB IC40, at 0.005 µM): -35.9% | inhibition [3, 19]: -9.84% | inhibition ([3]; measured here: combination with cisplatin, at 0.5 µM, stronger effect = higher value): -38.8% | inhibition ([3]; measured here: combination with cisplatin, at 5 µM, stronger effect = higher value): -43.8% | inhibition ([4]; BGB combo, at 5 µM): 73.6% | inhibition ([4]; at 0.5 µM): 33.6% (inactive) | inhibition ([4]; cisplatin combo, at 5 µM): 70.5% | inhibition [4, 20]: 23.3% | inhibition [4, 21]: 18.7% | inhibition ([4]; single agent, at 5 µM): 80.7% | inhibition ([5]; BGB IC20 combo, at 0.005 µM): -12.4% | inhibition ([5]; BGB IC40 combo, at 0.005 µM): -52.4% | inhibition ([5]; BGB IC40 combo, at 0.05 µM): -32.5% | inhibition ([5]; at 0.5 µM): -36% (inactive) | inhibition ([5]; cisplatin combo, at 0.05 µM): -37.7% | inhibition ([5]; cisplatin combo, at 0.5 µM): -55.5% | inhibition ([5]; cisplatin combo, at 5 µM): -19.8% | inhibition ([5]; measured here: 5 uM single agent, at 5 µM): -9.37% | inhibition ([6]; at 0.5 µM): -22.2% (inactive) | inhibition [6, 19]: 5.91% | inhibition [6, 22]: -61.3% | inhibition [6, 23]: -34.3% | inhibition ([7]; at 0.5 µM): 1.06% (inactive) | inhibition ([7]; measured here: with BGB IC20, at 0.5 µM): 3.8% | inhibition ([7]; measured here: with BGB IC20, at 5 µM): 46% | inhibition ([7]; measured here: with cisplatin IC20, at 0.5 µM): -7.75% | inhibition ([7]; measured here: with cisplatin IC20, at 5 µM): 16.3% | inhibition ([7]; single agent, at 5 µM): 52.5% | inhibition ([8]; at 0.5 µM): -31.6% (inactive) | inhibition ([8]; measured here: combination with BGB at IC20, at 0.5 µM): -18.7% | inhibition ([8]; measured here: combination with cisplatin at IC20, at 0.5 µM): -26.5% | inhibition ([9]; at 0.5 µM): -3.75% (inactive) | inhibition ([9]; measured here: combo with BGB at IC20, at 0.5 µM): -3.35% | inhibition ([9]; measured here: combo with cisplatin at IC20, at 0.5 µM): -7.29% | inhibition ([10]; at 0.5 µM): 63.1% (inactive) | inhibition ([10]; measured here: inhibition with BGB combination, at 0.05 µM): -17.4% | inhibition ([10]; measured here: inhibition with cisplatin combination, at 0.05 µM): -1.37% | inhibition ([11]; at 0.5 µM): -15.5% (inactive) | inhibition [11, 22]: -18.2% | inhibition [11, 23]: -6.5% | inhibition ([12]; at 0.5 µM): 15.1% (inactive) | inhibition ([12]; measured here: BGB combination, at 0.5 µM): 4.09% | inhibition ([12]; measured here: BGB combination, at 5 µM): 52.8% | inhibition ([12]; measured here: cisplatin combination, at 0.5 µM): 11.9% | inhibition ([12]; measured here: cisplatin combination, at 5 µM): 66.7% | inhibition ([13]; BGB combination, concentration series, at 5 µM): 113% | inhibition ([13]; at 0.5 µM): 63.6% (inactive) | inhibition ([13]; cisplatin combination, concentration series, at 5 µM): 110% | inhibition [14]: 4.77% (inactive) | inhibition ([14]; measured here: combo with BGB IC20): -3.14% | inhibition ([14]; measured here: combo with cisplatin IC20): 8.25% | inhibition ([15]; at 0.5 µM): -17.7% (inactive) | inhibition ([15]; cisplatin combination, at 0.5 µM): -11.9% | inhibition ([15]; cisplatin combination, at 5 µM): 0.406% | inhibition ([15]; measured here: BGB IC40 combination 0.05 uM, at 0.05 µM): 0.063% | inhibition ([15]; single agent, at 5 µM): 26.6% | inhibition ([16]; at 0.5 µM): -16.7% (inactive) | inhibition ([16]; cisplatin combo, at 5 µM): -5.08% | inhibition ([16]; measured here: BGB IC40 combination, at 0.05 µM): -23.1% | inhibition [16, 22]: 12.6% | inhibition ([16]; single agent, at 5 µM): -10.3% | inhibition ([17]; at 0.5 µM): -1.16% (inactive) | inhibition [17, 20]: -1.16% | inhibition [17, 21]: -1.16% | inhibition ([17]; single agent, at 0.05 µM): -14.2% | inhibition ([17]; single agent, at 5 µM): 77.7%

Cc1scc2c1N(C(=O)CN1CCN(C)CC1)c1ccccc1NC2=O
remaining NAD [1]: 10 nM (inactive) | z-score [18]: 0.33 (inactive) and 0.02 (inactive) and 0.68 (inactive)
